High-throughput results (PubChem BioAssay)
3T3 cytotox: Cytotoxic Profiling in NIH 3T3 Cell Line of Diverse Libraries Using Quantitative High-Throughput Screening; NIH 3T3 viability, CellTiter-Glo ATP luminescence, 48-72 h; Potency, µM (titrated, usually from 96.7 µM), most hits filed as inhibitors; actives 4.3% (n = 94,000); also: nearly all actives have a fitted effect of over 55% in size
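First NIH 3T3 cells are plated at 400 cells/well; next compound is pinned in; then plates incubate 48 or 72 hr at 37 °C; finally CellTiter-Glo is added and luminescence read after 10 min.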
Luciferase inh: Firefly luciferase inhibition profiling of diverse chemical library using quantitative high-throughput screening; purified P. pyralis luciferase, luminescence, biochemical; Potency, µM (highest dose often 115 µM), actives largely listed as inhibitors; actives 2.5% (n = 76,000); also: nearly all actives have a fitted effect of over 65% in size
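Purified P. pyralis luciferase (10nM final) in 50mM Tris acetate pH 7.5, 10mM Mg acetate, 0.01% Tween-20, 0.05% BSA with 10uM D-luciferin and 10uM ATP. Compounds titrated qHTS. Luminescence imaged on CCD.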
hNpr1 antagonist: Natriuretic polypeptide receptor (hNpr1) antagonism - Primary qHTS. actives 1.6% (n = 76,000). Atrial natriuretic peptide receptor 1 (Homo sapiens), P16066. HEK293 hNpr1 GloSensor cGMP, ANP-stimulated luminescence. Potency, µM (top dose mostly 46.3 µM), actives largely listed as inhibitors; calls by dose curve; also: nearly all actives have a fitted effect of over 60% in size
Target sequence (P16066 whole entry, looked up): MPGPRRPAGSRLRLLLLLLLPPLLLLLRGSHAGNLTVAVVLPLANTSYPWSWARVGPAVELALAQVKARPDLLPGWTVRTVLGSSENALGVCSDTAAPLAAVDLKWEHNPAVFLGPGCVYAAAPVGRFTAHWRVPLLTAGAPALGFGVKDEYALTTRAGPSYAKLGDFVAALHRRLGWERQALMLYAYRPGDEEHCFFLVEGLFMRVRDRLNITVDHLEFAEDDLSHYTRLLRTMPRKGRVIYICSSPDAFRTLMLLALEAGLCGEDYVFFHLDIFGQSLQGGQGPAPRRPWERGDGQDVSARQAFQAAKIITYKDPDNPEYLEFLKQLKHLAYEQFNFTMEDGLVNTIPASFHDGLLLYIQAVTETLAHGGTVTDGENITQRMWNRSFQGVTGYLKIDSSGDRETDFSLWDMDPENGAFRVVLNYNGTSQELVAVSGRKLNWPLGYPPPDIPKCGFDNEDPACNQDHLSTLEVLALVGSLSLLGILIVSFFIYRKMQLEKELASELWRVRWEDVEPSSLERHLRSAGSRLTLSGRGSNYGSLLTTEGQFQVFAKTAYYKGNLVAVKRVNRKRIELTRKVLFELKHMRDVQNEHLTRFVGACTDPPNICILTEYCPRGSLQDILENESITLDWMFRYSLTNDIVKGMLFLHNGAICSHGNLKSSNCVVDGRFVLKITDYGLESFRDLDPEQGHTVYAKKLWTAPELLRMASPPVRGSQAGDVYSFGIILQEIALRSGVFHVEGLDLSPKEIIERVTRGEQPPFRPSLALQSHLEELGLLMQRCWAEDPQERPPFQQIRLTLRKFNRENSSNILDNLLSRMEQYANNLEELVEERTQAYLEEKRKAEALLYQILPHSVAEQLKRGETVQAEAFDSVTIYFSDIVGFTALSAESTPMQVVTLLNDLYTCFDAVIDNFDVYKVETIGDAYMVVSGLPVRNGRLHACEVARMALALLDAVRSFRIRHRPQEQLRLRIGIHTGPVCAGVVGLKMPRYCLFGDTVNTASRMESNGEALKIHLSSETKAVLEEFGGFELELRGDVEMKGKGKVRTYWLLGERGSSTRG
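HEK293 cells stably expressing human Npr1 and cGMP GloSensor pGS-40F, loaded 2 h with 2% GloSensor reagent, given compound 30 min at room temperature. Luminescence read before and 20 min after 0.1 nM hNppA.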
HEK293 tox: Cytotoxic Profiling in HEK 293 Cell Line of Diverse Libraries Using Quantitative High-Throughput Screening | actives 6.6% (n = 94,000) | Potency, µM (series often up to 115 µM), actives largely listed as inhibitors | HEK 293 viability, ATP luminescence (CellTiter-Glo), 48-72 h; also: nearly all actives have a fitted effect of over 60% in size
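Cytotoxicity was scored by loss of ATP-coupled luminescence (CellTiter-Glo) in HEK 293 cells. Compound treatment ran 48 or 72 hr at 37 degree Celsius, 5% CO2, 95% humidity.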
Large screens that a line does not name were inactive. Hits are enriched below; roughly 11% of the tested compounds scored in any of these assays. Unless noted, calls follow the shape of the dose curve; as a rule, active = well fitted curve in the direction sought with a large enough effect; inconclusive = small, poorly fitted or top-dose-only effect, or another doubt; inactive = no such curve, though single readings can be large; an effect the other way counts as inactive or inconclusive.

COc1cccc(C(O)c2nc(C(=O)Nc3ccc(OC)c(OC)c3)c(C)o2)c1 (stereo not given)	Luciferase inh 25µM, HEK293 tox inconclusive
COCCn1c(=O)c(C(=O)N2CCC(c3ccccc3)CC2)nc2cccnc21	none (no result: Luciferase inh, hNpr1 antagonist)
O=C(NCc1nnc2ccc(-c3ccccc3)nn12)c1cc(F)ccc1Cl	3T3 cytotox inconclusive, HEK293 tox 39.8µM
Cc1cc(C)cc(-c2ccc(CN3CCCC(NC(=O)C4CCCC4)C3)cc2)c1 (stereo not given)	none (no result: Luciferase inh, hNpr1 antagonist)
COc1ccc(-c2nnc3ccc(N4CCc5ccccc5C4)nn23)nc1	3T3 cytotox inconclusive, HEK293 tox 56.2µM
CC(C)N(Cc1cn(Cc2ccccc2)nc1-c1cc2ccccc2o1)CC1CCC(=O)N1 (stereo not given)	none
COc1ccc(-c2cc(-c3cccnc3OC)cn3cncc23)cc1	3T3 cytotox 35.5µM, HEK293 tox inconclusive
CN(C)[C@H]1CCCCN(C(=O)CCc2ccc(-c3ccc(Cl)cc3)[nH]2)C1	3T3 cytotox inconclusive, HEK293 tox inconclusive
O=C(NC1CCCN(c2cc(-c3ccc(F)cc3)[nH]n2)C1)c1cccc(Br)c1 (stereo not given)	3T3 cytotox inconclusive, HEK293 tox 31.6µM
Cc1nn2c(c1-c1ccccc1C(C)C)N(Cc1ccc(C(=O)O)s1)CCC2	3T3 cytotox inconclusive, HEK293 tox inconclusive
CC(C)(C)C(=O)NCCNC(=O)c1cccc(-c2ncccc2C#N)c1	none (no result: Luciferase inh, hNpr1 antagonist)
CC(C)(C)c1cc(C[C@@H]2C[C@H](NS(=O)(=O)c3ccccc3)C2(C)C)no1	3T3 cytotox inconclusive, HEK293 tox 71µM
C=CCN1CCN(C(=O)c2c(C)oc3c2CN(Cc2ccc(F)cc2)CC3)CC1	HEK293 tox inconclusive
COc1ccccc1-c1ccc(C(=O)N2CCC(C(=O)NCCCc3ccccc3)CC2)cc1	3T3 cytotox inconclusive, HEK293 tox 79µM (no result: Luciferase inh, hNpr1 antagonist)
CNC(=O)c1ccc(CNc2nc(CCN)nc3sc(C)c(C)c23)o1	3T3 cytotox inconclusive, HEK293 tox 50µM
CCN(CC)C1CCOC2(CCN(C(=O)Nc3cccc(C)c3)CC2)C1 (stereo not given)	none (no result: Luciferase inh, hNpr1 antagonist)
CNC(=O)c1cc(C)nc2onc(C3CCCN(C(=O)CN(C)C)C3)c12 (stereo not given)	none (no result: Luciferase inh, hNpr1 antagonist)
Cc1noc(-c2ccc(C(C)(C)C)cc2)c1C(=O)NCc1cc(F)cc(F)c1	HEK293 tox inconclusive
c1ccc(COC2CCN(c3nccc(-c4cccnc4)n3)CC2)nc1	3T3 cytotox inconclusive, HEK293 tox inconclusive
C#CCNC(=O)C1CCCN(Cc2cccc(-c3ccc(F)cc3F)c2)C1 (stereo not given)	3T3 cytotox inconclusive, HEK293 tox 45µM (no result: Luciferase inh, hNpr1 antagonist)
Cc1noc(C)c1C(=O)N1Cc2ccccc2CC2(CCN(CC3CCNC3)CC2)C1 (stereo not given)	none (no result: Luciferase inh, hNpr1 antagonist)
CC(=O)N1CCN(C(=O)c2nc3sccn3c2-c2ccccc2)CC1	none (no result: Luciferase inh, hNpr1 antagonist)
CCOC(=O)C1CCCN(C(=O)c2nc3sccn3c2-c2ccc(C)cc2)C1 (stereo not given)	none (no result: Luciferase inh, hNpr1 antagonist)
CN(C)Cc1cc(C[C@@H]2C[C@H](NCc3ccccc3O)C2(C)C)no1	3T3 cytotox inconclusive, HEK293 tox 56µM
O=C(NCc1ccc(C(F)(F)F)cc1)C1CCN(C(=O)c2ccc(-c3cncnc3)cc2)CC1	3T3 cytotox 18µM, HEK293 tox inconclusive (no result: Luciferase inh, hNpr1 antagonist)
COc1cccc(-c2cc3c(=O)n(CCNC(=O)COc4cccc(C)c4)ccn3n2)c1	3T3 cytotox inconclusive, Luciferase inh 22.4µM, hNpr1 antagonist inconclusive, HEK293 tox inconclusive
COCCN[C@@H]1C[C@@H]2c3[nH]c4ccccc4c3C[C@@H](C(=O)OC)N2[C@H](c2ccc(C(C)C)cc2)C1	3T3 cytotox 28µM, hNpr1 antagonist inconclusive, HEK293 tox inconclusive
Cc1cc(-c2ccc(F)c(C(N)=O)c2)cc(C(C)(C)C)c1	3T3 cytotox inconclusive, HEK293 tox 44.7µM
Cc1noc(C)c1-c1cc(-c2ccc(CO)cc2)cn2cncc12	3T3 cytotox inconclusive, HEK293 tox inconclusive
CNC(=O)c1cccc(-c2cnc3[nH]cc(CC(=O)Nc4ccccc4Cl)c3c2)c1	3T3 cytotox inconclusive, Luciferase inh inconclusive, HEK293 tox 89µM
CC1Oc2ccc(NC(=O)c3ccc(Cl)cc3)cc2CN(C(C)C)C1=O (stereo not given)	3T3 cytotox 40µM, hNpr1 antagonist inconclusive, HEK293 tox inconclusive
CCC(C(=O)NCCn1ccn2nc(-c3cccc(OC)c3)cc2c1=O)c1ccccc1 (stereo not given)	3T3 cytotox inconclusive, Luciferase inh 14.1µM, hNpr1 antagonist inconclusive, HEK293 tox inconclusive
CN1CCOc2c(C(=O)NCc3cccnc3)cc(-c3ccccc3F)cc21	3T3 cytotox inconclusive, HEK293 tox 100µM
CN(C)c1ncc2c(n1)C(C)(C(=O)Nc1ccncc1)CCC2 (stereo not given)	3T3 cytotox 10µM, HEK293 tox inconclusive
Cc1nc(CN2C(=O)OC3(CCN(Cc4ccccc4F)CC3)C2(C)c2ccccc2)cs1 (stereo not given)	HEK293 tox inconclusive
COCC(=O)N1CCN(CCCn2nc3n(c2=O)CCCC3)CC1	none (no result: Luciferase inh, hNpr1 antagonist)
O=C(COc1ccccc1)N1CCC(Cc2nc(-c3ccncc3)n[nH]2)CC1	none
CC(C)(CC(=O)O)CC(=O)N1C[C@@H]2C[C@H](C1)c1ccc(-c3cc4ccccc4s3)c(=O)n1C2	Luciferase inh 22µM
O=C(CCC1CCCN(CCCn2cccn2)C1)Nc1ccc(C(F)(F)F)cc1 (stereo not given)	3T3 cytotox inconclusive, HEK293 tox inconclusive
CN(C)[S+](=O)([O-])c1ccc2c(c1)OCCN(Cc1ccccc1F)C2	3T3 cytotox inconclusive, HEK293 tox inconclusive
CCCN1CCC2(Cc3ccccc3CN(C(=O)C(C)C)C2)C1 (stereo not given)	HEK293 tox inconclusive (no result: Luciferase inh, hNpr1 antagonist)
CNC(=O)C1CCCN(Cc2cccc(-c3ccc(F)cc3F)c2)C1 (stereo not given)	3T3 cytotox inconclusive, HEK293 tox 63µM (no result: Luciferase inh, hNpr1 antagonist)
CN1CC(=O)N(C2CCCC2)Cc2c1ncnc2N1CCCC1	none (no result: Luciferase inh, hNpr1 antagonist)
COc1ccc(Cl)cc1C(=O)N1CCN(c2cc(-c3cccs3)[nH]n2)CC1	3T3 cytotox inconclusive, hNpr1 antagonist inconclusive, HEK293 tox inconclusive
CC1(C(=O)NC2CC2)CCCc2cnc(Nc3ccccc3)nc21 (stereo not given)	HEK293 tox inconclusive
